Results on 17 molecules are retold here after PubChem BioAssay (NCATS).

A short description of experiment [1]: Drug repurposing screens with cells derived from glioblastoma tumor samples (AID 1345199). Further: nearly all actives have a fitted effect of over 40% in size. Further: potency means the concentration at half of the fitted maximal effect. On activity, negative = cell killing: on the % scale 0 is the no-effect control and ±100 the full control effect. The note with it: GBM patient neurospheres viability, ATP luminescence, 48 h. The procedure, abridged: (§1)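 Primary testing used CD133+ neurospheres from four GBM patients, seven concentrations, 48 h exposure and ATP-based viability; confirmation added three slower-growing patient lines.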

A further experiment concerns Es-2. The experiment is described as follows: Primary qHTS to identify gynecologic anti-cancer compounds using libraries of approved drugs and bioactive compounds (AID 1345084). Further: nearly all actives have a fitted effect of over 55% in size. Further: potency means the concentration at half of the fitted maximal effect. The note with it: Gynecologic cancer cell panel viability, ATPlite luminescence, 48 h; series mostly up to 57.5 µM. The procedure, abridged: (§2)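 Luminescence from the ATPlite ATP-monitoring reagent indicates viable cell number; lower signal means cytotoxicity. Cells received compound 16 h after seeding and were exposed for 48 h across five concentrations.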
(In qHTS, concentration-response curves come from the screen itself.)

Another experiment concerns Hek293T. The experiment is described as above. The note with it: Gynecologic cancer cell panel viability, ATPlite luminescence, 48 h, control line for the selectivity index; series mostly up to 57.5 µM. In short, it runs like this: as §2
The subject of the next experiment is JEG-3. Described as above. The note with it: Gynecologic cancer cell panel viability, ATPlite luminescence, 48 h; series mostly up to 57.5 µM. In short, it runs like this:
as §2

A further experiment deals with OV90. Described as above. The note with it: Gynecologic cancer cell panel viability, ATPlite luminescence, 48 h; series mostly up to 57.5 µM. The procedure, abridged:
as §2
In general terms: ATP-based viability assays read luminescence as a measure of living cells.

For the next experiment, the system named is PA-1. Described as above. The settings on record: Gynecologic cancer cell panel viability, ATPlite luminescence, 48 h; series mostly up to 57.5 µM. The procedure, abridged:
as §2

Another experiment concerns astro (control astrocytes). Kind of experiment: Drug repurposing screens with cells derived from glioblastoma tumor samples (AID 1345199). Further: nearly all actives have a fitted effect of over 40% in size. Further: potency means the concentration at half of the fitted maximal effect. On activity, negative = cell killing: on the % scale 0 is the no-effect control and ±100 the full control effect. The settings on record: viability, ATP luminescence, 48 h; series mostly up to 45.9 µM. The procedure, abridged: as §1
The subject of another experiment is HeLa. Kind of experiment: Primary qHTS to identify gynecologic anti-cancer compounds using libraries of approved drugs and bioactive compounds (AID 1345084). Further: nearly all actives have a fitted effect of over 55% in size. Further: potency means the concentration at half of the fitted maximal effect. The settings on record: Gynecologic cancer cell panel viability, ATPlite luminescence, 48 h; series mostly up to 57.5 µM. In short, it runs like this: as §2
Another experiment deals with SKOV3. Described as above. The note with it: Gynecologic cancer cell panel viability, ATPlite luminescence, 48 h; series mostly up to 57.5 µM. In short, it runs like this: as §2
The test system of the next experiment is Tov-21-G. The experiment is described as above. The settings on record: Gynecologic cancer cell panel viability, ATPlite luminescence, 48 h; series mostly up to 57.5 µM. The procedure, abridged:
as §2

The next experiment has as its system Tov112D. Described as above. The note with it: Gynecologic cancer cell panel viability, ATPlite luminescence, 48 h; series mostly up to 57.5 µM. The procedure, abridged: as §2
Experiment [2] has as its target Nuclear receptor subfamily 1 group I member 2 (Rattus norvegicus) (UniProt Q9R1A7). Kind of experiment: qHTS assay for small molecule activators of the rat pregnane X receptor (rPXR) signaling pathway (AID 651751; call rule not given here; further: 0% is about no effect). The note with it: rPXR reporter cells, luciferase (One-Glo), 24 h.
Experiment [3] can be described thus: qHTS assay for small molecule activators of the human pregnane X receptor (PXR) signaling pathway (AID 720659; call rule not given here; further: 0% is about no effect). The settings on record: DPX-2 HepG2 CYP3A4-luciferase, 24 h; series mostly up to 92.3 µM.
The mark [4] stands for this setting: at 45.9 µM (top of the series), tumour line B.
Setting [5] is: at 46.1 µM (top of the series), tumour line C.
[6] abbreviates: at 20 µM (top of the series), tumour line C.
Where [7] appears, read: at 45.9 µM (top of the series), tumour line D.
Setting [8] is: at 21.2 µM (top of the series), tumour line B.
Where [9] appears, read: at 21.2 µM (top of the series), tumour line D.
[10] abbreviates: at 46 µM (top of the series), tumour line A.

Unmarked numbers belong to inactive results. Records with an inconclusive call do not appear. The source made the active and inactive calls. Unless noted, the call rests on the fitted dose curve; in most records, active means well fitted curve in the direction sought with a large enough effect; inconclusive means small, poorly fitted or top-dose-only effect, or another doubt; inactive means no such curve, though single readings can be large; an effect the other way counts as inactive or inconclusive. Where a SMILES comes first, the peptide text is derived from it. Bridges are numbered along the chain shown (N, C = ends). [ ]: non-standard residue; d: D form. The star is where a group is joined. X1 = CC[C@@H](C)[C@@H](N)C1=N[C@H](C(=O)*)CS1; d(aIle) = CC[C@H](C)[C@@H](N)C(=O)O; dOrn = NCCC[C@@H](N)C(=O)O

Chain of Nuclear receptor subfamily 1 group I member 2 (Rattus norvegicus) (Q9R1A7 whole entry, looked up): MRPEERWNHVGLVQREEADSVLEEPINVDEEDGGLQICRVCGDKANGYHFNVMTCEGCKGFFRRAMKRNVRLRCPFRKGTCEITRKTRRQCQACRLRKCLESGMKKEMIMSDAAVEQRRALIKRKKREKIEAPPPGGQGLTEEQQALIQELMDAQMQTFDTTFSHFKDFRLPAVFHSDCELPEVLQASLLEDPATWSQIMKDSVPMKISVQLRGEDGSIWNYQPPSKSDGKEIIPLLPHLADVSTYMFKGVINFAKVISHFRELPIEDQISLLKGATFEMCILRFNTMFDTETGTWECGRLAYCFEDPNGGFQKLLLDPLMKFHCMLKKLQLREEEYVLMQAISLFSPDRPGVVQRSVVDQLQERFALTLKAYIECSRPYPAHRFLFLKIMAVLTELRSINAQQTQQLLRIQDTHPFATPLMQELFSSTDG

In the case of `CC(C)=CCC/C(C)=C/CC/C(C)=C/CC/C(C)=C/CC1=C(C)C(=O)c2ccccc2C1=O`, the activity, negative = cell killing in [1] (setting [4]) is -29.7%. For the same molecule, the Potency is 10 µM (active) in experiment [1] (tumour line A) and 23.1 µM (active) in experiment [1] (tumour line C).

As for `CN(C)CCOc1ccc(/C(=C(/CCCl)c2ccccc2)c2ccccc2)cc1`, in experiment [1] (setting [5]), the activity, negative = cell killing is -18.9%. Besides, the figures for the Potency in [1] (tumour line A) and in experiment [1] (tumour line D) were 8.91 µM (active) and 12.6 µM (active), respectively.

Take `O=C(Nc1ccc(O)cc1)c1ccccc1O`: in experiment [1] (setting [5]), the activity, negative = cell killing was -27.7%.

Consider `COc1ccc2c(c1)N(C[C@H](C)CN(C)C)c1ccccc1S2`, for which the activity, negative = cell killing in [1] (setting [6]) was 13%. Also, the Potency was 4.47 µM (active) in experiment [1] (tumour line A) and 12.6 µM (active) in experiment [1] (tumour line D).

As for `COc1ccc2nc(NC(=O)Nc3ccccc3)sc2c1`, the Potency with Es-2 was 8.91 µM (active); in the experiment on Hek293T, 14.1 µM (active); in the experiment on JEG-3 it was 20 µM (active); in the experiment on OV90, 22.4 µM (active); in the experiment on PA-1 it was 25.1 µM (active); with astro it was 7.94 µM (active).

On to `CC1CC(OC(=O)C(O)c2ccccc2)CC(C)(C)C1` (stereo not given), for which the Potency entry in the experiment on Es-2, in the experiment on HeLa, with Hek293T, in the experiment with JEG-3, with OV90 and in the experiment with PA-1 was “inactive” throughout. The Potency result in the experiment with Tov-21-G and in the experiment on astro was “inactive” each time. Further, the molecule was called inactive in the experiment with SKOV3 and in the experiment with Tov112D. Besides, the activity, negative = cell killing in [1] (setting [4]) is -16.2%; in experiment [1] (setting [7]), 6.83%; in [1] (setting [5]), -12.1%.

On to `CCCCC(=O)O[C@H]1CC[C@H]2[C@@H]3CCc4cc(O)ccc4[C@H]3CC[C@]12C`, for which the activity, negative = cell killing was -20.6% in experiment [1] (setting [4]) and 8.7% in experiment [1] (setting [5]). Further, the Potency in experiment [1] (tumour line A) is 28.2 µM (active); in experiment [1] (tumour line D) it was 11.2 µM (active).

Turning to `CCCCC[C@H](O)/C=C/[C@H]1[C@H](O)CC(=O)[C@@H]1CCCCCCC(=O)O`, the activity, negative = cell killing in experiment [1] (setting [6]) is 1.46%; in experiment [1] (setting [8]), -10.6%; in experiment [1] (setting [9]), -20.2%. Moreover, the Potency in experiment [1] (tumour line A) was 11.2 µM (active).

For `O=C(OCc1ccccc1)c1ccc(O)cc1`, the Potency result in the experiment on Es-2, in the experiment with HeLa, with Hek293T, in the experiment on JEG-3, in the experiment with OV90 and in the experiment with PA-1 was “inactive” throughout. In addition, the Potency result in the experiment on Tov-21-G and in the experiment on astro was “inactive” each time. Moreover, the result (in the experiment with SKOV3; in the experiment on Tov112D; in [3]) was inactive. The activity, negative = cell killing in experiment [1] (setting [4]) is -16.7%; in experiment [1] (setting [7]), -12.6%; in [1] (setting [5]), 10.4%. Also, in experiment [2], the max response is 2.15%.

With `COc1cc(C)c(/C=C/C(C)=C/C=C/C(C)=C/C(=O)O)c(C)c1C`, the activity, negative = cell killing was -16.3% in experiment [1] (setting [4]), 8.72% in experiment [1] (setting [7]) and -9.52% in experiment [1] (setting [5]).

As for `CC[C@@H](C)[C@@H](N)C1=N[C@H](C(=O)N[C@@H](CC(C)C)C(=O)N[C@@H](CCC(=O)O)C(=O)N[C@@H](C(=O)N[C@@H]2CCCCNC(=O)[C@@H](CC(N)=O)NC(=O)[C@@H](CC(=O)O)NC(=O)[C@@H](Cc3cnc[nH]3)NC(=O)[C@@H](Cc3ccccc3)NC(=O)[C@@H]([C@H](C)CC)NC(=O)[C@@H](CCCN)NC2=O)[C@@H](C)CC)CS1` (X1-LE[d(aIle)][dK][dOrn][dI][dF][dH][dD][dN]; lactam 4-C), the activity, negative = cell killing is 4.06% in experiment [1] (setting [6]); -2.34% in experiment [1] (setting [8]); -0.888% in experiment [1] (setting [9]); -20.3% in [1] (at 21.3 µM (top of the series), tumour line A); -12.2% in [1] (setting [4]); -10.9% in experiment [1] (setting [7]). The activity, negative = cell killing in experiment [1] (setting [10]) was -25%; in experiment [1] (setting [5]), 23.1%. In the experiment on astro, the Potency entry was “inactive”.

For the molecule `CC1=C(/C=C/C(C)=C/C=C/C(C)=C/C(=O)Oc2c(C)c(C)c3c(c2C)CC[C@@](C)(CCC[C@H](C)CCC[C@H](C)CCCC(C)C)O3)C(C)(C)CCC1`, the activity, negative = cell killing in [1] (setting [4]) was -7.62%; in experiment [1] (setting [7]), -2.61%. Also, the Potency in experiment [1] (tumour line A) is 25.1 µM (active).

In the case of `O=C1c2ccccc2C(=O)c2c1ccc(O)c2O`, the Potency result with Es-2, in the experiment on HeLa, in the experiment on Hek293T, in the experiment on JEG-3, in the experiment on OV90 and in the experiment on PA-1 was “inactive” throughout. Also, the Potency entry in the experiment on Tov-21-G and in the experiment on astro was “inactive” in each case. Also, the molecule was classed as inactive with Tov112D. For the same molecule, the figures for the activity, negative = cell killing in [1] (setting [4]) and in [1] (setting [5]) were -22.8% and -2.45%, respectively.

For the molecule `O=C(O)CCC(=O)c1ccc(-c2ccccc2)cc1`, the Potency result in the experiment on Es-2, in the experiment with HeLa, in the experiment with Hek293T, in the experiment with JEG-3, in the experiment on OV90 and in the experiment with PA-1 was “inactive” in each case. Moreover, the Potency result in the experiment with Tov-21-G and in the experiment with astro was “inactive” in each case. Also, the call in the experiment with SKOV3 and in the experiment with Tov112D was inactive. In addition, the figures for the activity, negative = cell killing in experiment [1] (setting [6]), in [1] (setting [8]) and in experiment [1] (setting [9]) were -5.86%, -10% and -17.7%, respectively.

Turning to `Cc1c(Cl)cccc1Nc1ncccc1C(=O)O`, the activity, negative = cell killing in experiment [1] (setting [4]) is -16.8%; in experiment [1] (setting [7]), -17%.

For the molecule `COc1ccc(C[C@H](C)NC[C@@H](O)c2ccc(O)c(NC=O)c2)cc1`, the Potency result in the experiment with HeLa, in the experiment on JEG-3, in the experiment with OV90, in the experiment on PA-1, in the experiment on Tov-21-G and with astro was “inactive” in each case. Also, the activity, negative = cell killing in [1] (setting [7]) was -10.9%; in experiment [1] (setting [5]), -28.7%. In experiment [1] (tumour line A), the Potency is 17.8 µM (active).

Take `CO[C@H]1C[C@@H]2CC[C@@H](C)[C@@](O)(O2)C(=O)C(=O)N2CCCC[C@H]2C(=O)O[C@H]([C@H](C)C[C@@H]2CC[C@@H](OC(=O)C(C)(CO)CO)[C@H](OC)C2)CC(=O)[C@H](C)/C=C(\C)[C@@H](O)[C@@H](OC)C(=O)[C@H](C)C[C@H](C)/C=C/C=C/C=C/1C`: the Potency result in the experiment on Es-2, with HeLa, with Hek293T, in the experiment on JEG-3, in the experiment on OV90 and with PA-1 was “inactive” in each case. Besides, the Potency entry in the experiment on Tov-21-G and in the experiment with astro was “inactive” each time. Also, the result with Tov112D was inactive. For the same molecule, the activity, negative = cell killing in experiment [1] (setting [4]) is -14.4%; in experiment [1] (setting [7]) it was -16%; in experiment [1] (setting [10]) it was -25.2%; in experiment [1] (setting [5]), -22.5%.
